In PubChem BioAssay AID1159580 (chemical genetic matrix, 2015):
The campaign covered roughly 5,500 compounds. About 2,000 (36%) were called active. About 18% were inconclusive and are not listed. This is one part of the list. Unmarked numbers belong to inactive results. Cut-off read from the data, not from the text of the source: active = normalized growth mostly below about 0.91 (no sharp cut-off); inconclusive = no clear call, values can overlap the other calls; inactive = mostly above about 0.92.

Assay: chemical genetic growth profiling, strain panel (AID 1159580);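 note: tested at 20 µM; growth read once vehicle control cultures reached saturation at 30 °C; 1 = growth at the plate median or of vehicle wells; lower values mean less growth of the strain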
Settings: growth OD
[1] = S. cerevisiae deletion strains, locus YAL013W, strain DEP1, stronger effect = lower value
[2] = S. cerevisiae deletion strains, locus YBR229C, strain ROT2, stronger effect = lower value
[3] = S. cerevisiae deletion strains, locus YDL101C, strain DUN1, stronger effect = lower value
[4] = S. cerevisiae deletion strains, locus YDR150W, strain NUM1, stronger effect = lower value
[5] = S. cerevisiae deletion strains, locus YEL061C, strain CIN8, stronger effect = lower value
[6] = S. cerevisiae deletion strains, locus YGR078C, strain PAC10, stronger effect = lower value
[7] = S. cerevisiae deletion strains, locus YHR030C, strain SLT2, stronger effect = lower value
[8] = S. cerevisiae deletion strains, locus YHR087W, strain rtc3, stronger effect = lower value
[9] = S. cerevisiae deletion strains, locus YJR043C, strain POL32, stronger effect = lower value
[10] = S. cerevisiae deletion strains, locus YJR075W, strain HOC1, stronger effect = lower value
[11] = S. cerevisiae deletion strains, locus YLR039C, strain RIC1, stronger effect = lower value
[12] = S. cerevisiae deletion strains, locus YLR058C, strain SHM2 (second series), stronger effect = lower value
[13] = S. cerevisiae deletion strains, locus YLR085C, strain ARP6, stronger effect = lower value
[14] = S. cerevisiae deletion strains, locus YLR262C, strain YPT6, stronger effect = lower value
[15] = S. cerevisiae deletion strains, locus YML094W, strain GIM5, stronger effect = lower value
[16] = S. cerevisiae deletion strains, locus YMR219W, strain ESC1, stronger effect = lower value
[17] = S. cerevisiae deletion strains, locus YMR263W, strain SAP30, stronger effect = lower value
[18] = S. cerevisiae deletion strains, locus YNL153C, strain GIM3, stronger effect = lower value
[19] = S. cerevisiae deletion strains, locus YNL298W, strain CLA4 (second series), stronger effect = lower value
[20] = S. cerevisiae deletion strains, locus YNL322C, strain KRE1, stronger effect = lower value
[21] = S. cerevisiae deletion strains, locus YNR030W, strain Alg12, stronger effect = lower value
[22] = S. cerevisiae deletion strains, locus YOL006C, strain TOP1, stronger effect = lower value
[23] = S. cerevisiae deletion strains, locus YPL055C, strain LGE1, stronger effect = lower value
[24] = S. cerevisiae deletion strains, locus YPL241C, strain CIN2, stronger effect = lower value
[25] = S. cerevisiae deletion strains, locus YPR135W, strain CTF4, stronger effect = lower value
[26] = S. cerevisiae deletion strains, locus YJL187C, strain SWE1, stronger effect = lower value
[27] = S. cerevisiae strains, strain wild type, stronger effect = lower value

With CCCc1cc(=O)oc2c1c(C)nn2-c1ccccc1 the normalized growth [1] was 0.932 (active), the normalized growth [2] was 0.94 and the normalized growth [3] was 0.954. The normalized growth (S. cerevisiae deletion strains, locus YDL134C, strain PPH21, stronger effect = lower value) was 0.938, the normalized growth [4] was 0.978 and the normalized growth [5] was 0.885 (active). For the same molecule, the normalized growth [6] was 0.935, the normalized growth [7] was 0.432 (active) and the normalized growth [8] was 0.862 (active). For the same molecule, the normalized growth [9] was 0.998, the normalized growth [10] was 0.869 (active) and the normalized growth [11] was 0.786 (active). The normalized growth [12] was 0.923 (active), the normalized growth [13] was 0.539 (active) and the normalized growth [14] was 0.744 (active). The normalized growth [15] was 0.921, the normalized growth [16] was 0.938 (active) and the normalized growth [17] was 0.956. The normalized growth [18] was 0.864 (active), the normalized growth [19] was 0.839 (active) and the normalized growth [20] was 0.944. For the same molecule, the normalized growth [21] was 0.875 (active), the normalized growth [22] was 0.599 (active) and the normalized growth [23] was 0.799 (active). For the same molecule, the normalized growth [24] was 0.782 (active) and the normalized growth [25] was 0.552 (active).

Work on CCCc1cc(=O)oc2cc(OCC(=O)OCC)ccc12 yielded a normalized growth [1] of 0.997, a normalized growth [2] of 0.971 and a normalized growth [3] of 0.945. The normalized growth [4] was 0.986, the normalized growth [5] was 0.963 and the normalized growth [6] was 0.985. The normalized growth [7] was 0.759, the normalized growth [8] was 0.963 and the normalized growth [26] was 0.991. It also gave a normalized growth [9] of 1, a normalized growth [10] of 0.972 and a normalized growth (S. cerevisiae deletion strains, locus YKL190W, strain CNB1, stronger effect = lower value) of 0.995. For the same molecule, the normalized growth [11] was 0.925, the normalized growth [12] was 0.991 and the normalized growth [13] was 0.913. For the same molecule, the normalized growth [14] was 0.958, the normalized growth [15] was 0.883 and the normalized growth [16] was 0.987. The normalized growth [17] was 1.03, the normalized growth [18] was 0.98 and the normalized growth [19] was 0.961. The normalized growth [20] was 0.995, the normalized growth [21] was 0.965 and the normalized growth [22] was 0.864. The normalized growth [23] was 0.922, the normalized growth [24] was 1.04 and the normalized growth [25] was 0.82. The normalized growth [27] was 0.99.

In the case of O=C(O)C1C2CCC1C(O)C2 (stereo not drawn), the normalized growth [1] is reported as 0.99, the normalized growth [2] is reported as 1.02 and the normalized growth [3] is reported as 0.981. It also gave a normalized growth [4] of 1, a normalized growth [5] of 1.02 and a normalized growth [6] of 0.998. For the same molecule, the normalized growth [7] was 0.98, the normalized growth [8] was 0.99 and the normalized growth [26] was 1.02. For the same molecule, the normalized growth [9] was 1, the normalized growth [10] was 1.02 and the normalized growth [11] was 0.967. It also gave a normalized growth [12] of 1.02, a normalized growth [13] of 1.03 and a normalized growth [14] of 0.968. It also gave a normalized growth [15] of 1.01, a normalized growth [16] of 0.998 and a normalized growth [17] of 0.998. It also gave a normalized growth (S. cerevisiae deletion strains, locus YMR307W, strain GAS1, stronger effect = lower value) of 1.01, a normalized growth [18] of 0.976 and a normalized growth [19] of 1. It also gave a normalized growth [20] of 1, a normalized growth [21] of 1.01 and a normalized growth [22] of 0.972. It also gave a normalized growth [23] of 1.03, a normalized growth [24] of 0.997 and a normalized growth [25] of 0.979. It also gave a normalized growth [27] of 0.967.

In the case of NC(=O)c1ncn(C2OC(CO)C(O)C2O)c1O (stereo not drawn), the normalized growth [1] is reported as 1.01, the normalized growth (S. cerevisiae deletion strains, locus YAL040C, strain CLN3, stronger effect = lower value) is reported as 1.01 and the normalized growth (S. cerevisiae deletion strains, locus YCL061C, strain MRC1 (second series), stronger effect = lower value) is reported as 1.01. The normalized growth (S. cerevisiae deletion strains, locus YDR363W, strain ESC2, stronger effect = lower value) was 1.01, the normalized growth (S. cerevisiae deletion strains, locus YER002W, strain NOP16, stronger effect = lower value) was 1 and the normalized growth (S. cerevisiae deletion strains, locus YNL128W, strain TEP1, stronger effect = lower value) was 0.998. The normalized growth [18] was 1.02, the normalized growth (S. cerevisiae deletion strains, locus YNL175C, strain NOP13, stronger effect = lower value) was 1 and the normalized growth (S. cerevisiae deletion strains, locus YNL197C, strain WHI3, stronger effect = lower value) was 1.01. The normalized growth (S. cerevisiae deletion strains, locus YNL224C, strain SQS1, stronger effect = lower value) was 1 and the normalized growth (S. cerevisiae deletion strains, locus YOR083W, strain WHI5 (second series), stronger effect = lower value) was 1.02.
